Holding throughout (experiment): Primary qHTS to identify gynecologic anti-cancer compounds using libraries of approved drugs and bioactive compounds (AID 1345084); further: nearly all actives have a fitted effect of over 55% in size
A general note: Quantitative high-throughput screening tests each substance at several concentrations.

The subject of one assay is C33A. The following applies: Gynecologic cancer cell panel viability, ATPlite luminescence, 48 h; series mostly up to 57.5 µM. The method in brief: (§1)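 Luminescence from the ATPlite ATP-monitoring reagent indicates viable cell number; lower signal means cytotoxicity. Cells received compound 16 h after seeding and were exposed for 48 h across five concentrations.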
The test system of another assay is CASKI. The conditions noted are these: Gynecologic cancer cell panel viability, ATPlite luminescence, 48 h; series mostly up to 57.5 µM. The gist of the method:
as §1
(Cellular ATP, detected with luciferase, serves as a proxy for viable cell number.)

For another assay, the system named is Es-2. The following applies: Gynecologic cancer cell panel viability, ATPlite luminescence, 48 h; series mostly up to 57.5 µM. The method in brief:
as §1

Another assay relates to HeLa. The following applies: Gynecologic cancer cell panel viability, ATPlite luminescence, 48 h; series mostly up to 57.5 µM. The method in brief: as §1
A further assay has as its system Hek293T. The following applies: Gynecologic cancer cell panel viability, ATPlite luminescence, 48 h, control line for the selectivity index; series mostly up to 57.5 µM. The method in brief:
as §1

The subject of the next assay is JEG-3. The following applies: Gynecologic cancer cell panel viability, ATPlite luminescence, 48 h; series mostly up to 57.5 µM. The gist of the method:
as §1

A further assay has as its system OV90. The conditions noted are these: Gynecologic cancer cell panel viability, ATPlite luminescence, 48 h; series mostly up to 57.5 µM. The gist of the method: as §1
The next assay deals with PA-1. The conditions noted are these: Gynecologic cancer cell panel viability, ATPlite luminescence, 48 h; series mostly up to 57.5 µM. The method in brief:
as §1

Another assay concerns SKOV3. The following applies: Gynecologic cancer cell panel viability, ATPlite luminescence, 48 h; series mostly up to 57.5 µM. The method in brief:
as §1

Another assay concerns Tov-21-G. The following applies: Gynecologic cancer cell panel viability, ATPlite luminescence, 48 h; series mostly up to 57.5 µM. The gist of the method: as §1
Another assay relates to Tov112D. The conditions noted are these: Gynecologic cancer cell panel viability, ATPlite luminescence, 48 h; series mostly up to 57.5 µM. The gist of the method:
as §1

13 compounds from PubChem BioAssay (NCATS) can be followed below.

Results filed as inconclusive are left out. A number with no mark means an inactive call. The source made the active and inactive calls. The call rests on the fitted dose curve; in most records, active means well fitted cell-killing curve with a large enough effect; inconclusive means small, poorly fitted or top-dose-only effect, or effect the other way; inactive means flat fitted curve, though single readings scatter.
On the % scale 0 is the no-effect control and ±100 the full control effect; potency means the concentration at half of the fitted maximal effect.

`O=C(O)/C=C/c1ccc(-c2ccc(O)c(C34CC5CC(CC(C5)C3)C4)c2)cc1`: the Potency with C33A was 1580 nM (active); in the assay on CASKI it was 1780 nM (active); with Es-2, 631 nM (active); with HeLa it was 8910 nM (active); in the assay on Hek293T, 2000 nM (active); in the assay with JEG-3, 2820 nM (active). In addition, the Potency in the assay with OV90 was 10000 nM (active); with PA-1, 2240 nM (active); with SKOV3, 631 nM (active); with Tov-21-G it was 794 nM (active); with Tov112D, 1410 nM (active).
For the compound `COC(=O)C1(C)CCC2(C(=O)O)CCC3(C)C(=CCC4C5(C)CC(O)C(OC6OCC(O)C(O)C6O)C(C)(CO)C5CCC43C)C2C1` (stereo not drawn), the Potency entry in the assay with C33A, in the assay on CASKI, with Es-2, in the assay on HeLa, with Hek293T and in the assay with JEG-3 was “inactive” in each case. Moreover, the Potency entry with OV90, in the assay with PA-1, with SKOV3, in the assay on Tov-21-G and in the assay with Tov112D was “inactive” in each case.
On to `CC/C=C\C/C=C\C/C=C\CCCCCCCC(=O)OCC(O)COC1OC(CO)C(O)C(O)C1O` (stereo not drawn), for which the Potency result in the assay with C33A, in the assay on CASKI, in the assay with Es-2, with HeLa, with Hek293T and in the assay with JEG-3 was “inactive” each time. Besides, the Potency result in the assay on OV90, in the assay with PA-1, with SKOV3, in the assay with Tov-21-G and in the assay on Tov112D was “inactive” in each case.
Take `COc1cc(/C=C/C=O)cc(OC)c1O[C@@H]1O[C@H](CO)[C@@H](O)[C@H](O)[C@H]1O`: the Potency entry with C33A, in the assay with CASKI, in the assay with Es-2, in the assay on HeLa, in the assay on Hek293T and in the assay on JEG-3 was “inactive” each time. Moreover, the Potency result in the assay with OV90, with PA-1, with SKOV3, in the assay with Tov-21-G and in the assay with Tov112D was “inactive” in each case.
As for `C[C@@H]1CC[C@]2(C(=O)O)CC[C@]3(C)C(=CCC4[C@@]5(C)CC[C@H](O)C(C)(C)C5C(O)C[C@]43C)[C@@H]2[C@]1(C)O` (stereo partly drawn), the Potency result in the assay on C33A, in the assay on CASKI, in the assay on Es-2, in the assay on HeLa, in the assay on Hek293T and in the assay with JEG-3 was “inactive” each time. The Potency entry with OV90, in the assay on PA-1, in the assay on SKOV3, in the assay with Tov-21-G and in the assay with Tov112D was “inactive” each time.
On to `CC1(C)[C@@H](O)CC[C@]2(C)[C@H]3CC=C4[C@@H]5C[C@](C)(C(=O)O)CC[C@]5(C)CC[C@@]4(C)[C@]3(C)CC[C@@H]12`, for which the Potency result with C33A, in the assay with CASKI, with Es-2, with HeLa, in the assay with Hek293T and with JEG-3 was “inactive” throughout. Further, the Potency entry in the assay on OV90, in the assay with PA-1, in the assay on SKOV3, in the assay with Tov-21-G and with Tov112D was “inactive” throughout.
Take `CC(C)S(=O)(=O)N[C@H]1CCOC[C@@H]1c1ccc(-c2ccc(C#N)s2)cc1`: the Potency entry with C33A, with CASKI, in the assay with Es-2, in the assay on HeLa, with Hek293T and with JEG-3 was “inactive” in each case. In addition, the Potency entry with OV90, in the assay with PA-1, in the assay on SKOV3, in the assay with Tov-21-G and in the assay with Tov112D was “inactive” in each case.
On to `COC(=O)C[C@H]1[C@]2(C)C3=C(C)[C@H](c4ccoc4)C[C@H]3O[C@@H]2[C@H](OC(C)=O)C2[C@](C)(C(=O)OC)C=CC(=O)[C@@]21C` (stereo partly drawn), for which the Potency entry with C33A, in the assay on CASKI, in the assay with Es-2, with HeLa, in the assay with Hek293T and in the assay on JEG-3 was “inactive” each time. Also, the Potency result in the assay with OV90, in the assay on PA-1, in the assay on SKOV3, in the assay with Tov-21-G and with Tov112D was “inactive” throughout.
Consider `C[C@@H]1O[C@@H](O[C@H]2[C@H](O)[C@@H](O)[C@H](OC3CCC4(C)C5CCC(C)(C(CO)OC6OC(CO)C(O)C(O)C6O)CC5=CCC4C3(C)C)O[C@@H]2CO)[C@H](O)[C@H](O)[C@H]1O` (stereo partly drawn), for which the Potency result with C33A, in the assay with CASKI, with Es-2, in the assay on HeLa, in the assay on Hek293T and in the assay on JEG-3 was “inactive” throughout. For the same compound, the Potency result in the assay on OV90, in the assay with PA-1, in the assay on SKOV3, in the assay with Tov-21-G and in the assay with Tov112D was “inactive” throughout.
For `NC(=O)C(CCC(F)(F)F)N(Cc1ccc(-c2ncon2)cc1F)S(=O)(=O)c1ccc(Cl)cc1` (stereo not drawn), the Potency entry in the assay with C33A, in the assay with CASKI, in the assay with Es-2, in the assay with HeLa, with Hek293T and in the assay with JEG-3 was “inactive” in each case. Further, the Potency result in the assay with OV90, in the assay with PA-1, in the assay on SKOV3, in the assay with Tov-21-G and in the assay with Tov112D was “inactive” throughout.
For the compound `COc1ccc([C@H]2CNC(=O)C2)cc1OC1CCCC1`, the Potency result in the assay with C33A, in the assay on CASKI, in the assay on Es-2, in the assay on HeLa, with Hek293T and with JEG-3 was “inactive” in each case. Besides, the Potency entry in the assay on OV90, with PA-1, with SKOV3, in the assay with Tov-21-G and in the assay on Tov112D was “inactive” throughout.
`C[C@@]12CC[C@@H]3[C@@](CC[C@H]4[C@@]3(C)CCC[C@@]4(C)C(=O)O)(CC1=O)C2`: the Potency entry in the assay with C33A, in the assay on CASKI, in the assay on Es-2, in the assay with HeLa, in the assay on Hek293T and in the assay on JEG-3 was “inactive” each time. In addition, the Potency entry in the assay on OV90, in the assay on PA-1, in the assay with SKOV3, in the assay with Tov-21-G and with Tov112D was “inactive” in each case.
Take `C[C@@H]1O[C@@H](O[C@H]2[C@H](O)[C@@H](O)[C@H](OC[C@H]3O[C@@H](OC(=O)[C@]45CCC(C)(C)C[C@H]4C4=CCC6[C@@]7(C)CC[C@H](O[C@@H]8OC[C@H](O)[C@H](O[C@@H]9O[C@H](CO)[C@@H](O)[C@H](O)[C@H]9O)[C@H]8O)[C@@](C)(CO)C7CC[C@@]6(C)[C@]4(C)CC5)[C@H](O)[C@@H](O)[C@@H]3O)O[C@@H]2CO)[C@H](O)[C@H](O)[C@H]1O` (stereo partly drawn): the activity change, negative = cytotoxicity was 0.512% [at 6.55 µM] with C33A; -0.125% [at 6.55 µM] with CASKI; -1.94% [at 6.55 µM] with Es-2; 8.6% [at 6.55 µM] with HeLa; -5.57% [at 6.55 µM] in the assay on Hek293T; 16.9% [at 6.55 µM] in the assay on JEG-3. For the same compound, the activity change, negative = cytotoxicity with OV90 is 13.6% [at 6.55 µM]; with PA-1 it was 8.25% [at 6.55 µM]; in the assay with SKOV3, 11.5% [at 6.55 µM]; in the assay on Tov-21-G, 8.55% [at 6.55 µM]; with Tov112D, -0.716% [at 6.55 µM].
